A selection: hits, their analogues and other compounds. The true share with any hit is near 11%.
HCV inhibitor = qHTS Assay for Inhibitors of Hepatitis C Virus (HCV). Potency, µM (series often up to 41.8 µM), for the others: top-dose activity change, negative = inhibition, actives largely listed as inhibitors. Huh7.5.1 HCVcc-Cre infection, luciferase reporter, 44 h. AID 651820, 2012. hit rate 3.4% among 340,000
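Infectious HCV cell culture screen: compound-treated cells (1,000/well, pre-plated 4 h) are infected with HCVcc-Cre at roughly 0.5 moi and grown 44 h. Infection is quantified by luciferase signal after 15 min substrate incubation at room temperature.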
Pf growth 96h = Primary qHTS for delayed death inhibitors of the malarial parasite plastid, 96 hour incubation | hit rate 6.9% among 320,000 | AID 504834, 2011 | Potency, µM (series often up to 28.7 µM), for the others: top-dose activity change, negative = inhibition, actives largely listed as inhibitors | P. falciparum luciferase reporter growth, 96 h
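Delayed-death screen, second-generation endpoint: infected erythrocytes, 2% hematocrit, 0.05% parasitemia final; 96 hours at 37 C, 5% CO2; luciferase detection reagent; luminescence decrease equals reduced growth.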
Pf growth 48h = Primary qHTS for delayed death inhibitors of the malarial parasite plastid, 48 hour incubation; AID 504832, 2011; hit rate 5.9% among 310,000; P. falciparum luciferase growth in erythrocytes, 48 h; Potency, µM (doses to about 28.7 µM), inactives show top-dose activity change, negative = inhibition, hits mostly inhibitors
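Erythrocytes infected with P. falciparum carrying an integrated firefly luciferase reporter (2% hematocrit, 0.1% parasitemia final) were exposed to compounds in RPMI 1640 with 0.5% Albumax at 37 C, 5% CO2. Growth inhibition was scored as reduced luminescence.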
AmpC no deterg = qHTS Inhibitors of AmpC Beta-Lactamase (assay without detergent). P00811. AmpC nitrocefin hydrolysis, absorbance 480 nm, 0.0001% Triton. Potency, µM (top dose mostly 57.1 µM), for the others: at the top dose activity change, negative = inhibition, most hits filed as inhibitors. hit rate 0.52% among 330,000. AID 485341, 2010;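 also: plate controls were no compound for no effect and no enzyme for full effect; nearly all actives have a fitted effect of over 20% in size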
Target sequence (P00811 whole entry, looked up): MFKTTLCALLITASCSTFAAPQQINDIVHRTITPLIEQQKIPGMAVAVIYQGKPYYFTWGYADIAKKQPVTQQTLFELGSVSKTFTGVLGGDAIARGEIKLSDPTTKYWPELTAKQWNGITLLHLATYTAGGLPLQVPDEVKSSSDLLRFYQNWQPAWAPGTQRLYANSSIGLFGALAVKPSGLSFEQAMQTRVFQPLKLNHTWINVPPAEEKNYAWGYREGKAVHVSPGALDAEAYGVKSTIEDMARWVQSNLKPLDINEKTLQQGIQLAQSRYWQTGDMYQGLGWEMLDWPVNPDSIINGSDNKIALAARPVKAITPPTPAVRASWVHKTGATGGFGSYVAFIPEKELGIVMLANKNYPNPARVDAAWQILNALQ
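20 mM phosphate pH 7.0 + 0.01% (detergent screen) or 0.0001% Triton X-100; 5.3 nM AmpC reagent; cpd preinc 15 min RT; nitrocefin (800 uM stock) to start; A480 q20 s × 4 min; Activity was normalised to no-enzyme and no-compound control wells.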
AmpC detergent = qHTS Inhibitors of AmpC Beta-Lactamase (assay with detergent). AmpC hydrolysis of nitrocefin, absorbance 480 nm, 0.01% Triton. Potency, µM (top dose mostly 114 µM), inactives show top-dose activity change, negative = inhibition, usual class: inhibitors. hit rate 0.041% among 370,000. AID 485294, 2010;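 also: 0% = no-compound wells and -100% = no-enzyme wells; nearly all actives have a fitted effect of over 25% in size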
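20 mM phosphate pH 7.0 + 0.01% (detergent screen) or 0.0001% Triton X-100; 5.3 nM AmpC reagent; cpd preinc 15 min RT; nitrocefin (800 uM stock) to start; A480 q20 s × 4 min; Activity was normalised to no-enzyme and no-compound control wells.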
AMA1-RON2 inh = qHTS for Inhibitors of AMA1-RON; Towards Development of Antimalarial Drug Lead: Primary Screen. Plasmodium falciparum AMA1 (3D7) - RON2 peptide interaction. AlphaScreen AMA1-biotinylated RON2 peptide binding. Potency, µM (top dose mostly 58.2 µM), for inactives: at the top dose activity change, negative = inhibition, actives largely listed as inhibitors. hit rate 0.2% among 360,000. AID 720542, 2013;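 also: 0% = vehicle wells and -100% = peptide control; nearly all actives have a fitted effect of over 45% in size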
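AMA1 (3D7) with his tag at 25 nM final met compounds first, then biotinylated RON2 peptide at 25 nM; detection used donor plus acceptor beads, 10 µg/mL apiece, read by AlphaScreen after 30 min at room temperature.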
An asterisk follows results filed as active; u = inconclusive; x = no result given; [ ] = another dose, or the depositor's remark. Calls follow the shape of the dose curve; as a rule, active = well fitted curve in the direction sought with a large enough effect; inconclusive = small, poorly fitted or top-dose-only effect, or another doubt; inactive = no such curve, though single readings can be large; an effect the other way counts as inactive or inconclusive. Unless noted, % is scaled to controls: 0 for no effect and ±100 for the full control effect; potency is read from the fitted curve at half-maximal effect.

SMILES | HCV inhibitor | Pf growth 96h | Pf growth 48h | AmpC no deterg | AmpC detergent | AMA1-RON2 inh
COc1ccccc1C1CC(=O)Nc2cc(C)c(C)cc21 (stereo not drawn) | u | 13.1µM* | -21.3% | -12.3% | -4.6% | -3.5%
CN(CC(O)COc1ccccc1F)C1CCCCC1 (stereo not drawn) | 1.6% | 35.1% | -15.9%[5.75 µM] | -3.9%[2.29 µM] | -8.6% | 1.4%
O=c1[nH]c2ccc(Br)cc2c(-c2ccccc2)c1N1CCOCC1 | 8.7% | 6.6% | 13.6% | 1µM* | u | -3.6%
Cc1cccc(-c2noc(Cc3ccc(Cl)cc3)n2)c1 | 4.9% | u | 63.2% | -36.1% | -2.6% | 94.6%
CCOCCCn1c(=N)c(C(=O)NCc2cccnc2)cc2c(=O)n3cc(C)ccc3nc21 | x | x | x | x | 10.7% | x
CCN(CC)CCN(C(=O)c1ccco1)c1nc2cc(C)cc(C)c2s1 | x | x | x | x | 6.4% | x
COc1ccccc1-c1nnc2sc(COc3ccc(Cl)cc3Cl)nn12 | u | 10.4µM* | u | 39.1% | 11.9% | 4.1%
CC(=O)N1CCc2cc(S(=O)(=O)NC(CC(C)C)C(=O)NCCc3ccc(C)cc3)ccc21 (stereo not drawn) | x | x | x | x | 1.0% | x
S=C(NCc1cccs1)Nc1cccc2ccccc12 | -17.5% | -0.2% | 14.8% | -12.8%[2.29 µM] | u | 15.6%
CC(C)NC(=O)Cn1nc(N2CCN(c3ccccc3)CC2)ccc1=O | x | x | x | x | 1.1% | x
CCn1c(CCc2ccccc2)n[nH]c1=S | -6.8% | 10.4µM* | 0.0% | -18.9% | 0.6% | 13.6%
Fc1ccccc1/C=N/Nc1nc(-c2ccccn2)nc2ccccc12 | x | u | 2.33µM* | -8.2% | 0.6% | x
CN([C@@H](Cc1ccc(OS(=O)(=O)c2cccc3cnccc23)cc1)C(=O)N1CCN(c2ccccc2)CC1)S(=O)(=O)c1cccc2cnccc12 | 2.82µM* | 1.04µM* | 0.928µM* | 77.4% | u | 4.5%
COc1ccccc1C1C(C(N)=O)=C(C)Nc2nc(SCc3ccccc3F)nn21 (stereo not drawn) | x | x | x | x | 2.7% | x
CC1CCN(C(=O)C2CCN(C(=O)c3ccc(C(C)(C)C)cc3)CC2)CC1 | 24.0% | -18.3% | -14.0% | 105.0% | -10.0% | 1.7%
Cc1ccc(S(=O)(=O)/N=C(/c2ccccc2)N2CCOCC2)c(C)c1 | 6.4% | 5.86µM* | -41.4%[1.15 µM] | -1.7% | 1.4% | 0.0%
CC1=NN(C(N)=S)C(=O)C1N=Nc1cccc(C(=O)O)c1 (stereo not drawn) | 6.9% | 124.6% | 64.4% | -18.0% | -3.0% | 98.3%
Cc1ccc(NS(=O)(=O)c2ccc(Br)cc2)nc1 | 10.8% | 52.4% | 6.4% | -7.4% | 1.3% | 0.0%
COCCCNc1nc(N)c([N+](=O)[O-])c(Nc2cc(OC)ccc2OC)n1 | -20.2% | u | -24.7% | -1.2% | 0.4% | -14.7%
CN1CCC(N(C)C(=S)Nc2ccc(F)cc2)CC1 | 15.1% | 8.7% | 336.2% | -16.1% | -14.3% | -2.4%
CCC(C)NC(=O)c1cc(OC)c(OC)c(OC)c1 (stereo not drawn) | 0.3% | 2.33µM* | -1.1% | -6.1% | -12.8% | 9.3%
COc1ccccc1CNC(=O)CCC1N=C2c3ccccc3N=C(SCC(=O)NCC3CCCO3)N2C1=O (stereo not drawn) | 10.2% | 4.15µM* | -12.8% | 39.4% | 0.3% | 15.1%
O=C(O)CNC(=S)NCc1ccccc1 | 12.1% | 20.4% | 13.1µM* | -22.8% | -1.6% | 19.7%
Cn1c(=O)c2ncn(CC(=O)Nc3cccc(-c4nc5ccccc5s4)c3)c2n(C)c1=O | 10µM* | 31.0% | 171.4% | 24.8% | 2.1% | 8.7%
CN(C)C(C)(C)C#CCCCCC#CC(C)(C)N(C)C | u | u | u | -1.9% | -1.9% | -1.9%
SMILES | HCV inhibitor | Pf growth 96h | Pf growth 48h | AmpC no deterg | AmpC detergent | AMA1-RON2 inh
O=C1C=C(N2CCOCC2)c2ccccc2C1=O | u | 19.3% | u | -17.2% | u | -22.0%
Nc1nc(N2CCN(C/C=C/c3ccccc3)CC2)nc2ccccc12 | -12.4% | -2.2% | 11.7µM* | 9.2% | 2.8% | -16.1%
CCCCn1c(=O)[nH]c(=O)c2c1nc(-c1ccc(OCCC)c(OCC)c1)n2CCOC | 25.1µM* | u | 9.28µM* | 0.4% | -7.4% | 5.5%
Cc1cc(C)c(S(=O)(=O)c2ccccc2)c(OC(=O)c2c(Cl)cc(Cl)cc2Cl)n1 | u | 14.0% | 3.7µM* | 78.7% | -2.1% | -7.0%
O=C(c1cc(F)ccc1F)C1CCCN(Cc2cc(Cl)ccc2O)C1 (stereo not drawn) | u | u | 4.15µM* | -35.5% | -14.9% | -7.9%
CN(c1ccc(C(=O)N2CCN(Cc3ccccc3)CC2)cc1)S(=O)(=O)c1ccc(Cl)cc1 | 10µM* | -14.4% | u | 191.4% | 2.9% | -1.0%
COc1ccc(Br)cc1CNC(=O)Cn1c(=O)c2cccn2c2ccc(F)cc21 | x | x | x | x | 21.8% | x
CCC(C)n1ncn(-c2ccc(N3CCN(c4ccc(OCC5COC(Cn6cncn6)(c6ccc(Cl)cc6Cl)O5)cc4)CC3)cc2)c1=O (stereo not drawn) | u | -11.5% | 3.38µM* | 4.4% | 0.2% | 4.8%
COCCn1c(SCc2cccc([N+](=O)[O-])c2)nc2ccccc2c1=O | 11.2µM* | u | 9.28µM* | 16.4% | 4.2% | -18.7%
O=C(NCCc1nc2ccccc2n1Cc1c(F)cccc1Cl)c1ccco1 | x | x | x | x | -3.5% | x
COc1ccc(O)c(C(=O)c2cc(C(=O)NCCc3ccccc3)c(=O)n(CCc3ccccc3)c2)c1 | u | u | u | -49.3% | 4.2% | -24.3%
CCNc1nc(NCC)nc(N(C)/N=C/c2ccco2)n1 | -15.8% | 1.47µM* | u | -21.7% | -7.4% | -8.4%
CCOc1cc(CNCCSc2nnnn2C)cc(Br)c1OCc1ccccc1F | u | 8.28µM* | u | 173.6% | u | -1.7%
CN1CCN(CC(O)COC(c2ccc(Cl)cc2)c2ccc(Cl)cc2)CC1 (stereo not drawn) | 5.01µM* | 9.28µM* | x | 171.3% | -12.3% | -5.8%
Cc1sc2nc3c4ccccc4c(NCc4ccco4)nn3c(=O)c2c1C | -6.4% | 5.86µM* | 59.1% | -22.7% | 1.5% | -5.0%
Cc1cccc(Nc2ncnc3ccc(Br)cc23)c1 | -17.8% | 0.0% | u | -33.4% | 4.1% | 35.0%
